Experimental data reported in PMC7819943, “Rice protein-binding microarrays: a tool to detect cis-acting elements near promoter regions in rice”.
In all, about 68,000 sequences were measured (“fluorescence intensity (a.u.)”: median about 9,100, highest 2% from about 16,000 on). The entries come from a sample that favours the highest values as a whole.

target: OsWRKY34 (Oryza sativa, UniProt Q0JBA9 1-250); assay: protein-binding microarray (RPBM); PBS, 2% BSA, 51.3 ng/ul salmon testes DNA, 50 uM zinc acetate, 200 nM TF, 25 C, 1 h; high values mean tight binding; details: protein: recombinant; tags: N-terminal polyhistidine and DsRed monomer fusion (pET32a); label: CyDye5-dUTP incorporated in the synthesized complementary strand; 3' TTTTT single-stranded linker to array surface; dsDNA, one strand shown
Method in brief: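 Using Ni–NTA, transcription factors fused N-terminally to polyhistidine and DsRed were purified after expression in E. coli BL21-CodonPlus. These were incubated at 200 nM with a blocked, double-stranded custom Agilent array for 1 h at 25 °C in a buffer containing 50 µM zinc acetate, and the array was washed. The binding signal is per-feature fluorescence intensity (arbitrary units) on an Axon 4000B scanner.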

OsWRKY34, sequence (Q0JBA9 entry or part of it): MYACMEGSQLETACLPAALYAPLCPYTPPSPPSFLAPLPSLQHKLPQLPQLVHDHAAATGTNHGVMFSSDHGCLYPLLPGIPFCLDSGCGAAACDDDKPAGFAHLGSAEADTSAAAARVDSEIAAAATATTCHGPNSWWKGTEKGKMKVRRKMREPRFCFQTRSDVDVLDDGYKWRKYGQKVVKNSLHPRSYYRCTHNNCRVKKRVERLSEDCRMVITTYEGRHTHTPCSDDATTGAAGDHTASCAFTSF

Q: For “AGATTACGCCGTTAACTTTTTCTCACATGTTTGACCATTCCGGAGTCACCTAGTGCAG”, which binding signal is on record?
A: 11000 fluorescence intensity (a.u.)

Q: How did the binding signal turn out when “AACAGCTCTCGATCTGATCGTCCCCACACCGCACGCTGACCGGAGTCACCTAGTGCAG” was run?
A: 9930 fluorescence intensity (a.u.)

Q: How did the binding signal turn out when “CGGCTCGGCTCGGCTCGCGCGGCGGCGGCGGCGGGGCGGCCGGAGTCACCTAGTGCAG” was run?
A: 8890 fluorescence intensity (a.u.)

Q: For “TCGAAATGTTTGACGCCGTTGACTTTTTAAGTATATGTTTCGGAGTCACCTAGTGCAG”, which binding signal is on record?
A: 29200 fluorescence intensity (a.u.)

Q: For “ATGCGTGTGGTTCTCCTGTCCGTTCTGTCATTTGGGTTTTCGGAGTCACCTAGTGCAG”, which binding signal is on record?
A: 20000 fluorescence intensity (a.u.)

Q: “CAGTTTCCACCCTGGGTGGGGTGGGGCCCACCTGTCGGGGCGGAGTCACCTAGTGCAG” was tested. Which binding signal did it give?
A: 9940 fluorescence intensity (a.u.)

Q: How did the binding signal turn out when “CTGAAAATTTTGTGCGCTCACACCATGTGCTACATTTGTCCGGAGTCACCTAGTGCAG” was run?
A: 10700 fluorescence intensity (a.u.)

Q: “GGCCTCTCAACTGACCCGTCTGCGAAATATGTTTATTTTCCGGAGTCACCTAGTGCAG” was tested. Which binding signal did it give?
A: 8060 fluorescence intensity (a.u.)

Q: Which binding signal does the source give for “TCTTACTTGCATGTGAACACCTCTTTGTCGGTTTTTCCATCGGAGTCACCTAGTGCAG” here?
A: 10400 fluorescence intensity (a.u.)

Q: For “GCGGCGAAGCAGGGAGGAGGGAGGAGGAGGGGCGGCGGTGCGGAGTCACCTAGTGCAG”, which binding signal is on record?
A: 12100 fluorescence intensity (a.u.)

Q: Which binding signal does the source give for “TGTATCTCAAATTCTTTCAGTTGGTTTTGTGCTCTTTTTACGGAGTCACCTAGTGCAG” here?
A: 8920 fluorescence intensity (a.u.)

Q: How did the binding signal turn out when “ATCCGATTTTTTTTCGCAATCTCCGAAATTTCACTTCTATCGGAGTCACCTAGTGCAG” was run?
A: 11200 fluorescence intensity (a.u.)

Q: How did the binding signal turn out when “TTTTAATGTATGACGCTGTTGACTTTTTATCCAACGTTTGCGGAGTCACCTAGTGCAG” was run?
A: 16400 fluorescence intensity (a.u.)

Q: With “TCCTTTGACTTTTTAACCAGCTGTCTACTAGTAGTACTACCGGAGTCACCTAGTGCAG” as the sequence, how does the binding signal read?
A: 17800 fluorescence intensity (a.u.)

Q: For “GCGTGTGTTCTTGTGCTGGATTGTGGAGTTCTTGATCCCTCGGAGTCACCTAGTGCAG”, which binding signal is on record?
A: 10000 fluorescence intensity (a.u.)

Q: With “GCCAAGGCCTTACTGCTGCTTCTGTTTCTTGCCACCAATGCGGAGTCACCTAGTGCAG” as the sequence, how does the binding signal read?
A: 9650 fluorescence intensity (a.u.)

Q: How did the binding signal turn out when “ACATTGTTCTCTCTTTTACGGCCTTTTTTTTTTCTGAATTCGGAGTCACCTAGTGCAG” was run?
A: 17900 fluorescence intensity (a.u.)

Q: “GTCATTGTTTGGAGTGGAGTTTTGCTTAGATTAATCTGTCCGGAGTCACCTAGTGCAG” was tested. Which binding signal did it give?
A: 8860 fluorescence intensity (a.u.)

Q: “TTGGTGAGGGTTTGGGTTTGGTGGTGGAGTGGAGTGGAGTCGGAGTCACCTAGTGCAG” was tested. Which binding signal did it give?
A: 10700 fluorescence intensity (a.u.)

Q: “GGTGCTTGTTTAATCAAAGCTTGCTATTTGGTACTTTTTTCGGAGTCACCTAGTGCAG” was tested. Which binding signal did it give?
A: 8940 fluorescence intensity (a.u.)

Q: Which binding signal does the source give for “TCCTCGCCGACGGCGTGCCGGCTCACGTTGCACCTCACCGCGGAGTCACCTAGTGCAG” here?
A: 8210 fluorescence intensity (a.u.)

Q: How did the binding signal turn out when “TTAACCTCTCTCTTAATTTCAGTTTGTTTGTTCGTTCGTTCGGAGTCACCTAGTGCAG” was run?
A: 9010 fluorescence intensity (a.u.)

Q: With “TAAAATTCTGTTCCGCCGCGTTTGCCCTCGTCAACTAATCCGGAGTCACCTAGTGCAG” as the sequence, how does the binding signal read?
A: 9750 fluorescence intensity (a.u.)

Q: Which binding signal does the source give for “CCTCTTGCTATGTGCTGCTCTTCCTTGTTCTTCTTGCCTACGGAGTCACCTAGTGCAG” here?
A: 10800 fluorescence intensity (a.u.)

Q: With “TGAGTTTTTGTTTGTATTGTTTGACTACTCGTCTTATTCACGGAGTCACCTAGTGCAG” as the sequence, how does the binding signal read?
A: 10400 fluorescence intensity (a.u.)

Q: “GGAATATTCTCACATCTCAGCCATCCATTTTCCATCTCAACGGAGTCACCTAGTGCAG” was tested. Which binding signal did it give?
A: 9090 fluorescence intensity (a.u.)

Q: How did the binding signal turn out when “TTTTTCGCACGTTCTCTTTCGCCCTGTTTTTTTTGAAAGACGGAGTCACCTAGTGCAG” was run?
A: 13300 fluorescence intensity (a.u.)

Q: “GTCCTTTCAGTGTTGCGCTTTTGCTTATTGTAGTTATTGGCGGAGTCACCTAGTGCAG” was tested. Which binding signal did it give?
A: 16300 fluorescence intensity (a.u.)

Q: Which binding signal does the source give for “TGAAGCATGTGGTGGGCATTTTCGTCTTTCTCGAATTCATCGGAGTCACCTAGTGCAG” here?
A: 9980 fluorescence intensity (a.u.)

Q: How did the binding signal turn out when “GCGTTTTTGTCTCTCTGCTCTCTGCTGCTGCTGCTGGGTCCGGAGTCACCTAGTGCAG” was run?
A: 11300 fluorescence intensity (a.u.)

Q: “ATTGACTTTTTCTTACACTGTTTAACCATTCGTCTTATTCCGGAGTCACCTAGTGCAG” was tested. Which binding signal did it give?
A: 14000 fluorescence intensity (a.u.)

Q: How did the binding signal turn out when “TGGGGTTCTTGTTTTTCTTTTCCGGGATCTTTGGGTGATGCGGAGTCACCTAGTGCAG” was run?
A: 15900 fluorescence intensity (a.u.)

Q: “TGTTTTGGCTTTGGTCCCTTGCTTTTCTTTGGAGGTTGGACGGAGTCACCTAGTGCAG” was tested. Which binding signal did it give?
A: 10400 fluorescence intensity (a.u.)

Q: “CGTCCAACTTTGATCGTCCGTTTTATTTGAATTTTTTTATCGGAGTCACCTAGTGCAG” was tested. Which binding signal did it give?
A: 11200 fluorescence intensity (a.u.)

Q: How did the binding signal turn out when “AGTCTTGAAGACTGAGGCAAAGTCTGTTATCTTAATCGATCGGAGTCACCTAGTGCAG” was run?
A: 9140 fluorescence intensity (a.u.)

Q: “ATGTATGACGCTGTTGACTTTGTAACCAATATTTGACCATCGGAGTCACCTAGTGCAG” was tested. Which binding signal did it give?
A: 13400 fluorescence intensity (a.u.)

Q: How did the binding signal turn out when “CTACCTCCATATTTTAATGTATGACGCCGTTGACTTTTTGCGGAGTCACCTAGTGCAG” was run?
A: 37500 fluorescence intensity (a.u.)

Q: For “CCTGATCGCCTCCTCCGCCACCGCCGTGTTCGATTCGTCTCGGAGTCACCTAGTGCAG”, which binding signal is on record?
A: 9670 fluorescence intensity (a.u.)

Q: Which binding signal does the source give for “TGTTTGCACTTCATTCCATTCCATTCCACCTCCACTGCTTCGGAGTCACCTAGTGCAG” here?
A: 8390 fluorescence intensity (a.u.)

Q: How did the binding signal turn out when “TTGACGCCGTTGACTTTTTAAAAAATATTTGACCGTTCTTCGGAGTCACCTAGTGCAG” was run?
A: 37100 fluorescence intensity (a.u.)

Q: For “TTCAAATCTCATCCGAATTTTTTGTTTTTTATTTTTTTTTCGGAGTCACCTAGTGCAG”, which binding signal is on record?
A: 8280 fluorescence intensity (a.u.)

Q: For “CTTCCTTTTCTCTTCTTCTTCTTCTTCTTTTGCGTGGGGACGGAGTCACCTAGTGCAG”, which binding signal is on record?
A: 9650 fluorescence intensity (a.u.)
